From PubChem BioAssay (Tox21)
Several values for one entry are separate records, joined by “and”; a condition that tells them apart may be missing. Equal values may be shown once. Inconclusive results are not listed. Activity calls are given as the source filed them. Unless noted, calls come from the whole dose curve; as a rule, active = well fitted curve in the direction sought with a large enough effect in the repeat runs; inconclusive = weak or mixed curves; inactive = no such curve, though single readings can be large; an effect the other way counts as inactive or inconclusive.

Experiments:
[1] = qHTS assay to identify small molecule agonists of the hypoxia (HIF-1) signaling pathway - cell viability counter screen (AID 1224844; calls by dose curve; note: nearly all actives have a fitted effect of over 50% in size; note: potency is the fitted concentration of half-maximal effect)
Procedure, shortened: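 Viability counter screen: HRE-bla ME-180 cells plated 5 hrs before compound addition, treated 17 hrs at 37C and 5% CO2, then CellTiter-Glo added after the FRET reporter read; luminescence after 30 min.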

[2] = qHTS assay to identify small molecule agonists of H2AX - cell viability counter screen (AID 1224847; calls by dose curve; note: nearly all actives have a fitted effect of over 30% in size; note: potency is the fitted concentration of half-maximal effect)
Procedure, shortened: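 Counter-screen for viability: CellTiter-Glo ATP luminescence read after 3 h compound treatment (15-point titration, 0.76% DMSO final) of CHO-K1 cells at 37C, with 30 min room-temperature reagent incubation.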

[3] = qHTS RealTime-Glo MT Cell Viability Assay in HepG2 cells - 24 hour (AID 1224867); note: nearly all actives have a fitted effect of over 50% in size; note: potency is the fitted concentration of half-maximal effect
Procedure, shortened: (§1)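 HepG2 suspension premixed with RealTime-Glo reagents is plated at 600 cells per well and left 5 h at 37 C/5% CO2. Compounds in DMSO then go in, and bioluminescence reflecting viable cell number is recorded over 40 h.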

[4] = qHTS RealTime-Glo MT Cell Viability Assay in HEK293 cells - 32 hour (AID 1224868); note: nearly all actives have a fitted effect of over 50% in size; note: potency is the fitted concentration of half-maximal effect
Procedure, shortened: (§2)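 Reads taken at 0, 8, 16, 24, 32 and 40 h from the same wells. HEK293 cells (600/well) carried RealTime-Glo reagents from seeding, with compound added after a 5 h settle at 37 C.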

[5] = A CellTox Green Cytotoxicity Assay to monitor cytotoxicity in HEK293 cells - 0 hour (AID 1224869); note: nearly all actives have a fitted effect of over 50% in size
Procedure, shortened: (§3)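 Dead-cell fluorescence measured kinetically: asymmetric cyanine dye, HEK293, 600 cells/well, 5 h settle, 23 nL cpd/DMSO, 37 C, reads 0–40 h every 8 h.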

[6] = qHTS RealTime-Glo MT Cell Viability Assay in HepG2 cells - 40 hour (AID 1224870); note: nearly all actives have a fitted effect of over 50% in size; note: potency is the fitted concentration of half-maximal effect
Procedure, shortened: (§4)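 HepG2 cells mixed with RealTime-Glo MT reagents (NanoLuc plus cell-permeant prosubstrate) were seeded at 600 cells/well, incubated 5 h at 37 C/5% CO2, then pinned with compounds in DMSO; nonlytic luminescence tracked viability during 40 h treatment.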

[7] = qHTS RealTime-Glo MT Cell Viability Assay in HEK293 cells - 16 hour (AID 1224872); note: nearly all actives have a fitted effect of over 50% in size; note: potency is the fitted concentration of half-maximal effect
Procedure, shortened: as §2

[8] = qHTS RealTime-Glo MT Cell Viability Assay in HepG2 cells - 8 hour (AID 1224873); note: nearly all actives have a fitted effect of over 55% in size; note: potency is the fitted concentration of half-maximal effect
Procedure, shortened: as §4

[9] = qHTS RealTime-Glo MT Cell Viability Assay in HEK293 cells - 40 hour (AID 1224874); details: RealTime-Glo luminescence; max response: active compounds read low; note: nearly all actives have a fitted effect of over 50% in size; note: potency is the fitted concentration of half-maximal effect
Procedure, shortened: (§5)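 600 HEK293 cells per well, dispensed already mixed with RealTime-Glo MT reagents. Compound dosing came 5 h later. The same wells were read for luminescence at 0, 8, 16, 24, 32 and 40 h of exposure at 37 C.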

[10] = A CellTox Green Cytotoxicity Assay to monitor cytotoxicity in HEK293 cells - 24 hour (AID 1224875); note: nearly all actives have a fitted effect of over 45% in size; note: potency is the fitted concentration of half-maximal effect
Procedure, shortened: as §3

[11] = A CellTox Green Cytotoxicity Assay to monitor cytotoxicity in HepG2 cells - 16 hour (AID 1224876); note: nearly all actives have a fitted effect of over 45% in size; note: potency is the fitted concentration of half-maximal effect
Procedure, shortened: (§6)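 First, HepG2 cells (600/well) mixed with reagent were plated; second, after 5 h at 37 C they received compounds via pintool; third, fluorescence was measured at 0 h through 40 h at 8 h intervals.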

[12] = qHTS RealTime-Glo MT Cell Viability Assay in HepG2 cells - 32 hour (AID 1224877); note: nearly all actives have a fitted effect of over 55% in size; note: potency is the fitted concentration of half-maximal effect
Procedure, shortened: as §1

[13] = A CellTox Green Cytotoxicity Assay to monitor cytotoxicity in HepG2 cells - 24 hour (AID 1224878); note: nearly all actives have a fitted effect of over 45% in size; note: potency is the fitted concentration of half-maximal effect
Procedure, shortened: as §6

[14] = A CellTox Green Cytotoxicity Assay to monitor cytotoxicity in HepG2 cells - 40 hour (AID 1224879); note: nearly all actives have a fitted effect of over 40% in size; note: potency is the fitted concentration of half-maximal effect
Procedure, shortened: as §6

[15] = qHTS RealTime-Glo MT Cell Viability Assay in HEK293 cells - 0 hour (AID 1224880); note: top concentration of the series differs between compounds; nearly all actives have a fitted effect of over 45% in size
Procedure, shortened: as §5

[16] = qHTS assay to identify small molecule agonists of H2AX (AID 1224845; active = well fitted activation curve with a large enough effect in the signal ratio in the repeat runs, not every such curve was filed as active; the % refers to the signal ratio; note: potency is the fitted concentration of half-maximal effect)
Procedure, shortened: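 Wild-type CHO-K1 cells plated overnight, then exposed 3 hr at 37C to compounds at 15 concentrations (0.76% DMSO). Lysed, then HTRF anti-pH2AX(S139)-cryptate/anti-H2AX-d2 detection after 24 hr at room temperature; emissions 665 and 620 nm.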

[17] = A CellTox Green Cytotoxicity Assay to monitor cytotoxicity in HEK293 cells - 40 hour (AID 1224871); note: nearly all actives have a fitted effect of over 45% in size; note: potency is the fitted concentration of half-maximal effect
Procedure, shortened: as §3

[18] = qHTS assay to identify small molecule antagonists of the estrogen related receptor (ERR) signaling pathway from Tox21 library (AID 1224848); note: nearly all actives have a fitted effect of over 50% in size; note: potency is the fitted concentration of half-maximal effect
Procedure, shortened: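 Tox21 10K compounds in DMSO tested for ERR pathway antagonism in NTP's ERR cell line; 18 h, 37 C exposure; ONE-Glo luminescence.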

[19] = qHTS assay to identify small molecule agonists of the estrogen related receptor (ERR) signaling pathway from Tox21 library (AID 1224849; calls by dose curve; note: nearly all actives have a fitted effect of over 15% in size); details: ERR reporter cell line, ONE-Glo luciferase, 18 h
Procedure, shortened: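 Quantitative HTS in agonist format: NTP ERR cell line, compounds transferred in DMSO after 6 h plating, 18 h incubation at 37 C, ONE-Glo luminescence endpoint.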

[20] = qHTS assay to identify small molecule agonists of the hypoxia (HIF-1) signaling pathway (AID 1224846; active = well fitted activation curve with a large enough effect in the signal ratio in the repeat runs, not every such curve was filed as active; the % refers to the signal ratio)
Procedure, shortened: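 Agonist mode reporter screen. ME-180 cells stably expressing bla under HRE control received test compounds in DMSO for 17 hrs (37C, 5% CO2), and beta-lactamase activity was then detected with the CCF4-AM FRET substrate.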
% is set by controls: 0 for no effect and ±100 for the full control effect.

C=C1CC[C@H](O)C/C1=C\C=C1/CCC[C@]2(C)[C@@H]([C@H](C)CCCC(C)C)CC[C@@H]12
inactive: Potency [3] | Potency [5] | Potency [6] | Potency [8] | Potency [10] | Potency [11] | Potency [12] | Potency [13] | Potency [14] | Potency [15]
active: Potency [1] 38.5 µM | Potency [2] 112 µM | Potency [4] 43.2 µM | Potency [7] 38.5 µM | Potency [9] 43.2 µM

CC/C(=C(\c1ccccc1)c1ccc(OCCN(C)C)cc1)c1ccccc1
active: Potency [1] 24.8 µM [middle of 4 runs] | Potency [16] 50.5 µM | Potency [2] 80.7 µM [middle of 5 runs] | Potency [3] 38.9 µM [middle of 4 runs] | Potency [4] 22.1 µM [middle of 5 runs] | Potency [6] 24.5 µM [middle of 4 runs] | Potency [17] 24.7 µM [middle of 5 runs] | Potency [7] 34.6 µM [middle of 5 runs] | Potency [8] 54.9 µM and 19.7 µM and 43.6 µM | Potency [9] 22.1 µM [middle of 5 runs] | Potency [10] 35 µM [middle of 5 runs] | Potency [11] 54.9 µM [middle of 4 runs] | Potency [12] 30.9 µM [middle of 4 runs] | Potency [13] 48.9 µM [middle of 5 runs] | Potency [14] 43.6 µM [middle of 5 runs]

CC1(C)S[C@@H]2[C@H](NC(=O)[C@H](N)c3ccccc3)C(=O)N2[C@H]1C(=O)O
inactive: Potency [1] | Potency [16] | Potency [2] | Potency [17] | Potency [10] | Potency [11] | Potency [13] | Potency [14]

COc1ccc2cc(S(=O)(=O)N[C@H](CC(=O)N[C@H](Cc3ccc(CN4[C@H](C)CCC[C@@H]4C)cc3)C(=O)N(C)C(C)C)c3ccc4c(c3)OCO4)ccc2c1
active: Potency [1] 10.4 µM | Potency [18] 25.8 µM | Potency [3] 52 µM | Potency [4] 26.1 µM | Potency [6] 52 µM | Potency [17] 52 µM | Potency [7] 46.3 µM | Potency [8] 52 µM | Potency [9] 26.1 µM | Potency [11] 52 µM | Potency [12] 52 µM | Potency [13] 52 µM | Potency [14] 52 µM
inactive: activity change, positive = activation ([19]; at 92.4 µM (top of the series)) -76% | Potency [5]

C1=CC2C3C=CC(C3)C2C1 (configuration not stated)
inactive: Potency [16] | outcome [20] | Potency [18] | activity change, positive = activation ([19]; at 92.4 µM (top of the series)) -1.35% | Potency [3] | Potency [4] | Potency [6] | Potency [7] | Potency [8] | max response [9] 0.978% | Potency [11] | Potency [12] | Potency [13] | Potency [14] | Potency [15]

COc1cccc(O)c1O
inactive: outcome [20] | Potency [2] | Potency [3] | Potency [5] | Potency [6] | Potency [17] | Potency [7] | Potency [8] | Potency [10] | Potency [11] | Potency [12] | Potency [13] | Potency [14] | Potency [15]

O=CC(=O)c1ccccc1
inactive: Potency [1] | outcome [20] | Potency [18] | activity change, positive = activation ([19]; at 92.4 µM (top of the series)) -0.129% | Potency [3] | Potency [4] | Potency [6] | Potency [7] | Potency [8] | max response [9] 13% | Potency [10] | Potency [11] | Potency [12] | Potency [13] | Potency [14] | Potency [15]

CN1[C@@H]2CC(OC(=O)[C@H](CO)c3ccccc3)C[C@H]1[C@@H]1O[C@@H]12 (some centres not stated)
inactive: Potency [1] | Potency [2] | Potency [3] | Potency [4] | Potency [5] | Potency [6] | Potency [17] | Potency [7] | Potency [8] | max response [9] 0.652% [middle of 4 runs] | Potency [10] | Potency [11] | Potency [12] | Potency [13] | Potency [14] | Potency [15]

C1CCC(C(CC2CCCCN2)C2CCCCC2)CC1 (configuration not stated)
active: Potency [16] 6.95 µM | Potency [2] 55.2 µM | Potency [18] 29.8 µM | Potency [3] 5.35 µM | Potency [4] 10.7 µM | Potency [6] 5.35 µM | Potency [17] 16.9 µM | Potency [7] 19 µM | Potency [8] 21.3 µM | Potency [9] 10.7 µM | Potency [10] 21.3 µM | Potency [11] 12 µM | Potency [12] 5.35 µM | Potency [13] 9.52 µM | Potency [14] 5.35 µM
inactive: activity change, positive = activation ([19]; at 42.5 µM (top of the series)) -54.8% | Potency [5]

Cc1c(C(=O)O)c(O)cc2c1C(=O)c1c(O)c([C@@H]3O[C@H](CO)[C@@H](O)[C@H](O)[C@H]3O)c(O)c(O)c1C2=O
inactive: Potency [1] | outcome [20] | Potency [3] | Potency [4] | Potency [6] | Potency [17] | Potency [7] | Potency [8] | max response [9] -10.5% and -11.6% and 0.861% | Potency [10] | Potency [11] | Potency [12] | Potency [13] | Potency [14] | Potency [15]
active: Potency [2] 55.3 µM and 56.6 µM and 31 µM
